Source: PubChem BioAssay (several laboratories)
Sampled rows, rich in hits. Any-hit rate of the full collection: about 2.7%.
NRP1-CendR mod – NRP-1/CendR interaction modulation; AID 602438; FAM-RPARPAR peptide binding to NRP-1, fluorescence polarization; inhibition, % at 25 µM; 360,000 tested, 0.85% active; O14786;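 active = inhibition or corrected inhibition above about 18%, plus a signal ratio from 0.5 to 1.5, limit read from the data, passing the limit was not always enough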
Target sequence (O14786 whole entry, looked up): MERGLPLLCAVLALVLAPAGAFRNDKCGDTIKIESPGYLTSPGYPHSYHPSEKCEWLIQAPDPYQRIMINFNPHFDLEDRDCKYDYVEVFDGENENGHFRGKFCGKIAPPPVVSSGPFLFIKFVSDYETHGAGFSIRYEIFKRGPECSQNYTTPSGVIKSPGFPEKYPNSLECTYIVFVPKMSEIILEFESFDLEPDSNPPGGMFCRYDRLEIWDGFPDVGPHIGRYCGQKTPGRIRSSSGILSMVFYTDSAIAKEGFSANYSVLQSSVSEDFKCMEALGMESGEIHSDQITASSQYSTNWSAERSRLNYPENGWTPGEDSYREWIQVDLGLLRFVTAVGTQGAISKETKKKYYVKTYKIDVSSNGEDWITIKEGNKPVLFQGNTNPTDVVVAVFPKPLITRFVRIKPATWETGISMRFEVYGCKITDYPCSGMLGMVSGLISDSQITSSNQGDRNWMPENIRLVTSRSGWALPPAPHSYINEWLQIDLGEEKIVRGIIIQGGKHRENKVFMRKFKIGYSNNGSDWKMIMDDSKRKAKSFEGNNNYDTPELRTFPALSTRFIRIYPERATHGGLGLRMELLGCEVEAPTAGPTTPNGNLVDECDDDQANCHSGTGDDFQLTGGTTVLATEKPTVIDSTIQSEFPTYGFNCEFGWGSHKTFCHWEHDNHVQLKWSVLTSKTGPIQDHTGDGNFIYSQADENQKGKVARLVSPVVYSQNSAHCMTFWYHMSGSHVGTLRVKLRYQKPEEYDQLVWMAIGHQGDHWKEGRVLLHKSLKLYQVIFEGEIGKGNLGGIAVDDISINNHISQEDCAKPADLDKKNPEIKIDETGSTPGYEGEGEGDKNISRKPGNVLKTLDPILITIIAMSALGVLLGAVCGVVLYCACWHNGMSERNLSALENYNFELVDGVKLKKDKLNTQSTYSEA
SKN-1 inh – C. elegans SKN-1 inhibition. C. elegans VP596 Pgst-4::GFP/RFP ratio, acrylamide-induced, 24 h. inhibition, % at 21.8 µM. 360,000 tested, 0.49% active. AID 624304;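 active = interference check ratio from 0.5 to 1.5 plus GFP to RFP signal ratio inhibition reaching or exceeding a fixed threshold, cut at about 30% in these data, passing the limit was not always enough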
MPTP inh – blocks calcium-induced mitochondrial swelling; isolated mouse mitochondria, Ca2+ swelling absorbance, 30 min; inhibition, % at 10 µM; 360,000 tested, 1.4% active; AID 602449;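 active = inhibition of 50% or more, scaled per plate between neutral and stimulator controls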;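 note: 0% = DMSO wells given calcium and 100% = 1 mM EGTA wells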
ATG4B inh – ATG4B (human) cysteine protease inhibition; inhibition, % at 8.33 µM; AID 504462; ATG4B cleavage of LC3-PLA2, NBD-HPC fluorescence, 1 h; Q9Y4P1; 340,000 tested, 0.51% active; in the data active = inhibition above about 40%
F508del corr – CFTR F508del correction in bronchial cells. CFBE cells, YFP halide quenching; stimulated with forskolin plus potentiator P3; % fluorescence drop versus neutral controls. activity (quench increase), % at 7.58 µM. 350,000 tested, 0.36% active;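 active = mean added fluorescence quench of at least 8% versus neutral control, with both replicates also reaching 8%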;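 note: cells transiently co-express mutant CFTR-F508del with the halide-sensitive YFP; corrector assay measuring rescue of mutant channel to the surface after 24 h compound exposure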
Rh123 counter – mitochondrial membrane potential, counter-screen | isolated mitochondria, Rhodamine 123 fluorescence | inhibition, % at 10 µM | shares compounds with MPTP inh | 5,000 tested, 78% active; in the data active = inhibition above about 22%;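 note: 0% = DMSO vehicle and 100% = positive control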
Active calls of the source: *; . = not tested or not shown.

SMILES	NRP1-CendR mod	SKN-1 inh	MPTP inh	ATG4B inh	F508del corr	Rh123 counter
COc1ccc(CNc2nc(S(=O)(=O)c3ccccc3)c(Cl)s2)cc1OC	-11	-8	82*	-6	-2	64*
COc1ccc(NC(=O)CNC(=O)Cn2c(C)cc3ccccc3c2=O)cc1OC	-4	2	70*	-1	-3	24*
Cc1cc(/C=N/n2cnnc2)c(C)n1-c1ccc(OCc2ccc(Cl)cc2Cl)cc1	1	6	108*	16	.	101*
CC(=O)N(C)C[C@H]1OCc2ccccc2-c2ccccc2C(=O)N([C@@H](C)CO)C[C@@H]1C	.	.	.	.	0	.
Cc1ccc(NC(=O)CSc2nn(-c3ccc(Cl)cc3)c(=S)s2)cc1S(=O)(=O)N(C)C	-10	15	86*	-5	.	81*
CC(C)NC(=O)Nc1ccc2c(c1)C(=O)N([C@@H](C)CO)C[C@H](C)[C@H](CN(C)S(=O)(=O)c1cccs1)OCCCC[C@@H](C)O2	.	.	.	.	-2	.
O=C(O)CCCNc1c(C(=O)Nc2ccc(Cl)cc2)cc([N+](=O)[O-])cc1[N+](=O)[O-]	0	1	88*	-9	.	94*
Oc1ccc(-c2nnc(SCC3CCCCC3)o2)cc1	5	4	55*	-8	.	54*
NS(=O)(=O)c1ccc(CCNCc2cc(Br)ccc2OCc2ccccc2F)cc1	0	14	78*	-3	1	66*
CO[C@H]1CN(C)C(=O)c2cc(NC(=O)c3ccccc3F)ccc2OC[C@H](C)N(CC2CCOCC2)C[C@@H]1C	.	.	.	.	4	.
CC[C@@H](C(=O)[C@@H](C)[C@@H](O)[C@H](C)CCc1ccc(C)c(O)c1C(=O)O)[C@H]1O[C@](CC)([C@H]2CC[C@](O)(CC)[C@H](C)O2)C[C@@H]1C	6	12	104*	2	1	84*
O=C(C[C@H]1CC[C@H](NS(=O)(=O)c2ccccc2)[C@@H](CO)O1)NCc1ccccc1F	.	.	.	.	0	.
C[C@H]1CN([C@@H](C)CO)S(=O)(=O)c2ccc(C#CC3CC3)cc2O[C@@H]1CN(C)C(=O)C1CC1	.	.	.	.	-1	.
FC(F)Sc1ccc(NC(=S)NCC2CCCCC2)cc1	14	13	103*	29	1	80*
O=C(C[C@H]1CC[C@H](NC(=O)CC2CC2)[C@H](CO)O1)NCc1ccccc1	.	.	.	.	2	.
COc1ccc(NC(=O)N(C)C[C@@H]2OCCCC[C@@H](C)Oc3ccc(NC(=O)c4ccccc4)cc3C(=O)N([C@H](C)CO)C[C@H]2C)cc1	.	.	.	.	2	.
CSc1cccc(NC(=O)CCCOc2ccc(Cl)cc2C)c1	-1	-4	75*	-2	.	81*
Cc1nn(CC(=O)Nc2sc3c(c2C#N)CCC(C(C)(C)C)C3)c(C)c1[N+](=O)[O-] (stereo not given)	5	28	81*	2	.	32*
Cc1ccc(Oc2ccc(OCC(=O)Nc3ccncc3)cc2)cc1	5	-3	108*	.	1	103*
COc1ccc(COC(=O)c2cccc(S(=O)(=O)N3CCN(C(C)=O)CC3)c2)cc1F	3	8	56*	-6	1	45*
CN(C)CC#Cc1ccc([C@H]2[C@@H](CO)N3CCCCN(CC4CC4)C[C@@H]23)cc1	.	.	.	.	2	.
N#Cc1c(N)nc(Sc2ccc(Cl)cc2)c(C#N)c1-c1ccccc1Cl	3	6	76*	1	-3	56*
CN(C)CCNc1ccc(CO)c2sc3ccc(O)cc3c(=O)c12	-30	-13	1	-1	7	.
CCOC(=O)c1ccc(NC(=S)Nc2ccccc2)cc1	5	0	88*	-7	2	95*
CCCNC(=O)Nc1ccc2c(c1)OC[C@@H](C)N(Cc1cccnc1)C[C@H](C)[C@H](OC)CN(C)C2=O	.	.	.	.	-3	.
SMILES	NRP1-CendR mod	SKN-1 inh	MPTP inh	ATG4B inh	F508del corr	Rh123 counter
COC(=O)c1cc(NC(=S)Nc2cc(Cl)cc(Cl)c2)cc(C(=O)OC)c1	-11	5	83*	-2	0	75*
Clc1ccc(COc2cccc(CNCc3ccncc3)c2)cc1	5	23	68*	4	1	85*
COc1cc(O)c2c(c1)OC(C)(C)CC2=O	5	4	1	-17	.	.
N#C[C@@H]1[C@H](c2ccccc2-c2ccccc2F)[C@H](CO)N1C(=O)c1cccc(F)c1	.	.	.	.	1	.
CC(C)[C@H](C)NC(=O)N(C)C[C@@H]1OCc2ccccc2-c2c(n(C)c3ccccc23)C(=O)N([C@H](C)CO)C[C@@H]1C	.	.	.	.	-1	.
C[C@@H]1CN([C@@H](C)CO)C(=O)Cc2cc(NS(=O)(=O)c3ccc(Cl)cc3)ccc2O[C@@H]1CN(C)Cc1ccncc1	.	.	.	.	-1	.
CO[C@H]1CN(C)C(=O)c2cc(NS(=O)(=O)CC(F)(F)F)ccc2OC[C@@H](C)N(C(=O)NC(C)C)C[C@H]1C	.	.	.	.	-3	.
C[C@@H]1CN([C@@H](C)CO)C(=O)Cc2cc(NC(=O)Nc3ccc4c(c3)OCO4)ccc2O[C@H]1CN(C)Cc1ccccc1	.	.	.	.	3	.
CC(C)(C)C(=O)NC(=S)NNC(=O)c1sc2ccccc2c1Cl	-13	6	61*	-20	.	21*
Cc1ccc2c(c1)C(c1ccc(N3CCOCC3)cc1)=NNC(c1cccs1)=N2	-14	-6	1	13	.	.
COc1ccc(-c2ccc([C@@H]3[C@H](CO)N4CCCCN(C(=O)NC(C)C)C[C@@H]34)cc2)cc1	.	.	.	.	0	.
CCCNC(=O)C[C@H]1CC[C@H]2[C@H](COc3ccc(NC(=O)c4ccc(Cl)cc4)cc3C(=O)N2C)O1	.	.	.	.	-1	.
O[C@@H](c1cc(C(F)(F)F)nc2c(C(F)(F)F)cccc12)[C@H]1CCCCN1	5	-3	97*	3	0	-21
Cc1ccc(S(=O)(=O)N2CCCCC2)cc1NCC(=O)Nc1ccc(Br)cc1F	-5	7	66*	.	3	94*
C[C@@H]1CCCCO[C@H](CN(C)S(=O)(=O)c2ccc(Cl)cc2)[C@@H](C)CN([C@@H](C)CO)C(=O)c2cc(NC(=O)C3CCCCC3)ccc2O1	.	.	.	.	1	.
C=CCn1cccc(/C=C/C(=O)c2ccc(C(C)(C)C)cc2)c1=S	-26	10	77*	0	.	4
CC(C)NC(=O)N(C)C[C@@H]1Oc2cc(C#Cc3ccc(F)cc3)ccc2S(=O)(=O)N([C@H](C)CO)C[C@H]1C	.	.	.	.	3	.
O=C(Nc1ccncc1)c1cccc(S(=O)(=O)N2CCc3ccccc32)c1	2	-41	96*	-10	4	94*
COCCn1c(SCC(=O)Nc2ccccc2F)nc2c([nH]c3ccccc32)c1=O	-5	16	1	-2	0	.
